# Test results taken from PubChem BioAssay (NCI).
# This is part of a sample that, as a whole, favours compounds with a hit. Of some 79,000 tested, about 15% had one in any assay. Unmarked numbers belong to inactive results. Activity calls are given as the source filed them. Rule as the data show it: active = growth inhibition above about 70%; inactive = the rest.
# Experiment: NCI Yeast Anticancer Drug Screen. Data for the cln2 rad14 strain (AID 165);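 also: 0% = growth equal to vehicle treated cultures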
# Details: S. cerevisiae cln2 rad14 strain, at 50.0 µM (retest, dose inferred, filed as 5.0), active compounds read high
# Procedure, shortened: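 Strain: cln2 rad14 yeast, altered in cell cycle control and DNA damage repair. Read-out: growth inhibition vs vehicle.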
row,SMILES,growth inhibition
1,CC(=O)Oc1ccccc1C(=O)/C=C/c1ccccc1,40%
2,CN(C)C(=S)/N=c1\ssc(=S)n1-c1ccccc1,99% (active)
3,CCOC(=O)C(NS(=O)(=O)c1ccccc1)(C(F)(F)F)P(=O)(OCC(C)C)OCC(C)C (stereo not drawn),13%
4,CC(C)Nc1nc(NC(C)C)c2cnn(-c3ccccc3)c2n1,24%
5,CCCCCCCCC1(OCCCS(=O)(=O)O)COc2ccccc2OCCOCCOc2ccccc2OC1,73% (active)
6,Oc1ccc2c(c1)Cc1ccccc1-2,70% (active)
7,CCOC(=O)N1C2C=CC(=O)C(C=C2)N1C(=O)OCC (stereo not drawn),30%
8,CC(=O)OCc1ccc2c(c1)C(O)NC(=O)O2 (stereo not drawn),18%
9,CC(C)=CCc1ccc(O)cc1,96% (active)
10,CCCCCCCCC(=O)Cl,38%
11,O=S1(=O)C(C(O)(c2ccccc2)c2ccccc2)CCCN1c1ccccc1 (stereo not drawn),-19%
12,CCCCCCCCCCCCNCC(=O)O,53%
13,CC(C)=CCc1c2c(c(O)c3c(=O)c(-c4ccc(O)cc4O)coc13)C=CC(C)(C)O2,97% (active)
14,O=C(CCC(O)(c1ccccc1)c1ccccc1)c1ccccc1,99% (active)
15,CS(=O)(=O)OCCN(CCOS(C)(=O)=O)c1ccc(C=Nc2ccc(-c3csc(-c4ccc(Br)cc4)n3)cc2)cc1,92% (active)
16,O=P(O)(CN1CCN(CP(=O)(O)c2ccccc2)CCN(CP(=O)(O)c2ccccc2)CC1)c1ccccc1,58%
17,CC(C)c1ccc2c(c1)CCC1C(C)(CN)CCCC21C (stereo not drawn),99% (active)
18,Cc1ccc(S(=O)(=O)NNc2nc(N3CCOCC3)nc(N3CCOCC3)n2)cc1,-8%
19,O=C1OC(CC(=O)c2ccc(Cl)cc2Cl)C(Cl)=C1Cl (stereo not drawn),6%
20,CCOC(=O)c1ccc(-n2c(C)nc3ccc(Br)cc3c2=O)cc1,-6%

row,SMILES,growth inhibition
1,CCN(CC)CCOc1ccc(C=C2c3ccccc3-c3ccccc32)cc1,99% (active)
2,Cc1nn(C(=O)c2ccccc2O)c2c1C(c1ccc(O)cc1O)SC(N)=N2 (stereo not drawn),27%
3,CN(NC(=O)/C(=C/c1cc(Cl)cc(Cl)c1O)NC(=O)c1ccccc1)c1cnn(-c2ccccc2)c(=O)c1Cl,47%
4,Cn1c(=S)c2[nH]c(SCc3ccncc3)nc2n(C)c1=O,-12%
5,O=C1N=c2ccc(Br)cc2=C1c1sc(=O)n(Cc2nc3ccccc3[nH]2)c1O,6%
6,N#C/C(=C\c1cccnc1)c1csc2ccccc12,83% (active)
7,Cc1nn(CCO)c(=O)c(C#N)c1C,-5%
8,CN(/N=C/c1ccc(C(=O)O)cc1)C1=NCCCCN1,12%
9,C=CCCCN1C(=O)C2C3c4ccccc4C(C=O)(c4ccccc43)C2C1=O (stereo not drawn),12%
10,CC(Cc1ccccc1)N1C(=O)C=CC1=O (stereo not drawn),98% (active)
11,O=C(Nc1c(Cl)cc([N+](=O)[O-])cc1Cl)/C(=N\Nc1cccc(Cl)c1)c1c(O)c2ccccc2oc1=O,8%
12,C/C(=N/O)c1ccc2c(c1)C(=NO)c1cc(/C(C)=N/O)ccc1-2,99% (active)
13,CCCCCCCCCCCC(=O)NC(CCC(=O)O)C(=O)O (stereo not drawn),-9%
14,O=C1c2ccccc2C(=O)c2c1cccc2[N+](=O)[O-],86% (active)
15,C/C=C\C=N\NC(N)=S,-3%
16,Oc1c(Cl)cc(C(c2cc(Cl)c(O)c(Cl)c2)C(c2cc(Cl)c(O)c(Cl)c2)c2cc(Cl)c(O)c(Cl)c2)cc1Cl,98% (active)
17,S=C1NC2=C(CSC/C2=C\c2ccccc2)C(c2ccccc2)N1 (stereo not drawn),96% (active)
18,O=[N+]([O-])c1cccc2nc3ccccc3c(NCCNCCO)c12,98% (active)
19,COC12C=CC(CC1)c1c2c(O)c2ccncc2c1O (stereo not drawn),68%

# Same assay, conditions: S. cerevisiae cln2 rad14 strain, at 50.0 µM, active compounds read high
row,SMILES,growth inhibition
1,CC(=O)Oc1ccccc1C(=O)/C=C/c1ccccc1,-17.3%
2,CN(C)C(=S)/N=c1\ssc(=S)n1-c1ccccc1,-17.1%
3,CCOC(=O)C(NS(=O)(=O)c1ccccc1)(C(F)(F)F)P(=O)(OCC(C)C)OCC(C)C (stereo not drawn),97.3% (active)
4,CC(C)Nc1nc(NC(C)C)c2cnn(-c3ccccc3)c2n1,88.3% (active)
5,CCCCCCCCC1(OCCCS(=O)(=O)O)COc2ccccc2OCCOCCOc2ccccc2OC1,93.6% (active)
6,Oc1ccc2c(c1)Cc1ccccc1-2,88.3% (active)
7,CCOC(=O)N1C2C=CC(=O)C(C=C2)N1C(=O)OCC (stereo not drawn),67.8%
8,CC(=O)OCc1ccc2c(c1)C(O)NC(=O)O2 (stereo not drawn),16.2%
9,CC(C)=CCc1ccc(O)cc1,34.8%
10,CCCCCCCCC(=O)Cl,27.1%
11,O=S1(=O)C(C(O)(c2ccccc2)c2ccccc2)CCCN1c1ccccc1 (stereo not drawn),12.2%
12,CCCCCCCCCCCCNCC(=O)O,-6.3%
13,CC(C)=CCc1c2c(c(O)c3c(=O)c(-c4ccc(O)cc4O)coc13)C=CC(C)(C)O2,83.2% (active)
14,O=C(CCC(O)(c1ccccc1)c1ccccc1)c1ccccc1,-27.2%
15,CS(=O)(=O)OCCN(CCOS(C)(=O)=O)c1ccc(C=Nc2ccc(-c3csc(-c4ccc(Br)cc4)n3)cc2)cc1,81.2% (active)
16,O=P(O)(CN1CCN(CP(=O)(O)c2ccccc2)CCN(CP(=O)(O)c2ccccc2)CC1)c1ccccc1,60%
17,CC(C)c1ccc2c(c1)CCC1C(C)(CN)CCCC21C (stereo not drawn),98.7% (active)
18,Cc1ccc(S(=O)(=O)NNc2nc(N3CCOCC3)nc(N3CCOCC3)n2)cc1,70.6% (active)
19,O=C1OC(CC(=O)c2ccc(Cl)cc2Cl)C(Cl)=C1Cl (stereo not drawn),78.4% (active)
20,CCOC(=O)c1ccc(-n2c(C)nc3ccc(Br)cc3c2=O)cc1,64.5%

row,SMILES,growth inhibition
1,CCN(CC)CCOc1ccc(C=C2c3ccccc3-c3ccccc32)cc1,99.1% (active)
2,Cc1nn(C(=O)c2ccccc2O)c2c1C(c1ccc(O)cc1O)SC(N)=N2 (stereo not drawn),41%
3,CN(NC(=O)/C(=C/c1cc(Cl)cc(Cl)c1O)NC(=O)c1ccccc1)c1cnn(-c2ccccc2)c(=O)c1Cl,55.6%
4,Cn1c(=S)c2[nH]c(SCc3ccncc3)nc2n(C)c1=O,17.8%
5,O=C1N=c2ccc(Br)cc2=C1c1sc(=O)n(Cc2nc3ccccc3[nH]2)c1O,55.7%
6,N#C/C(=C\c1cccnc1)c1csc2ccccc12,73% (active)
7,Cc1nn(CCO)c(=O)c(C#N)c1C,11.7%
8,CN(/N=C/c1ccc(C(=O)O)cc1)C1=NCCCCN1,40.5%
9,C=CCCCN1C(=O)C2C3c4ccccc4C(C=O)(c4ccccc43)C2C1=O (stereo not drawn),29.6%
10,CC(Cc1ccccc1)N1C(=O)C=CC1=O (stereo not drawn),91.5% (active)
11,O=C(Nc1c(Cl)cc([N+](=O)[O-])cc1Cl)/C(=N\Nc1cccc(Cl)c1)c1c(O)c2ccccc2oc1=O,25.7%
12,C/C(=N/O)c1ccc2c(c1)C(=NO)c1cc(/C(C)=N/O)ccc1-2,93.7% (active)
13,CCCCCCCCCCCC(=O)NC(CCC(=O)O)C(=O)O (stereo not drawn),49.4%
14,O=C1c2ccccc2C(=O)c2c1cccc2[N+](=O)[O-],85.2% (active)
15,C/C=C\C=N\NC(N)=S,-24.6%
16,Oc1c(Cl)cc(C(c2cc(Cl)c(O)c(Cl)c2)C(c2cc(Cl)c(O)c(Cl)c2)c2cc(Cl)c(O)c(Cl)c2)cc1Cl,92% (active)
17,S=C1NC2=C(CSC/C2=C\c2ccccc2)C(c2ccccc2)N1 (stereo not drawn),68.8%
18,O=[N+]([O-])c1cccc2nc3ccccc3c(NCCNCCO)c12,76.8% (active)
19,COC12C=CC(CC1)c1c2c(O)c2ccncc2c1O (stereo not drawn),55.9%
